Hits are enriched below; roughly 1.6% of the tested compounds scored in any of these assays.
KCNQ2 block: rat KCNQ2 potassium channel inhibitors, primary screen, cell-based, CHO-K1, FluxOR thallium flux, B-score | 20 min; active compounds read low | B-score at 10 µM | actives 1.1% (n = 310,000) | AID 2156, 2009;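 active means fluorescence ratio B-score at most minus 3 library SDs, with starting brightness B-score within 2 library SDs, cut at about -5.5 in these data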
Target sequence (O88943 whole entry, looked up): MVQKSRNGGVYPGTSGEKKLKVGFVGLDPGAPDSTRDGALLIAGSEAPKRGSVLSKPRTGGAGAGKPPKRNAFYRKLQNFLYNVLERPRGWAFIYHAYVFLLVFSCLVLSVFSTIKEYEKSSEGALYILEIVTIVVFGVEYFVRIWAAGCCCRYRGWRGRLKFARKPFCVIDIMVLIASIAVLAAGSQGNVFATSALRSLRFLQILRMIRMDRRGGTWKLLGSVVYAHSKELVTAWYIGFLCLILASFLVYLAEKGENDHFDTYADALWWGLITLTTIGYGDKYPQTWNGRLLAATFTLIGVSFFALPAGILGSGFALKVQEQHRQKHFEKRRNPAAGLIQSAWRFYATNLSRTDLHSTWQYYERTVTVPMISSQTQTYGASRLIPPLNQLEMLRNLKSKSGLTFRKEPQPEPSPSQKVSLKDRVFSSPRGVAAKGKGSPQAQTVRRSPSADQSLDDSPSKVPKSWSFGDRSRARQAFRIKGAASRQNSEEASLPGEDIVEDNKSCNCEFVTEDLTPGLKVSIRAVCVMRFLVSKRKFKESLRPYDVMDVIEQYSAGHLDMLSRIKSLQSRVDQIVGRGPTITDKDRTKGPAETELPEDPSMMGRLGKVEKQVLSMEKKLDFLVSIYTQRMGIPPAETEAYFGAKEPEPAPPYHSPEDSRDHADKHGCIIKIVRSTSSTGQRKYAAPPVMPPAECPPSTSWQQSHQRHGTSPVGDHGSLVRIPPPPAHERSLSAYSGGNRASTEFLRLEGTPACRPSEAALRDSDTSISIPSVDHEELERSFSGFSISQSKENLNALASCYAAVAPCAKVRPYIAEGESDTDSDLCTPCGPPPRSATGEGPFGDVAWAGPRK
KCNQ2 pot: potentiators of rat KCNQ2 potassium channel; actives 0.54% (n = 310,000); B-score at 10 µM; CHO-K1 KCNQ2, FluxOR thallium flux fluorescence; active compounds read high; AID 2239, 2010; Potassium voltage-gated channel subfamily KQT member 2 (Rattus norvegicus), O88943;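 active means fluorescence ratio B-score at least 3 SD of library B-scores, with initial fluorescence B-score within 3 of them, cut at about 5.3 in these data; same plate scores as AID 2156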;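 further: B-score of peak minus minimum over baseline fluorescence ratio after K+ and Tl+ stimulus; positive B-score means potentiation of KCNQ2 with more thallium influx and brighter signal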
Each line names hits and unclear results; the compound was inactive in the other large screens.

Cc1ccc(S(=O)(=O)/N=C/c2cc(Br)ccc2O)cc1	none
O=C(NCc1ccc2c(c1)OCO2)c1nc(S(=O)(=O)Cc2ccccc2)ncc1Cl	none (no result: KCNQ2 pot)
CCOC(=O)c1nnn(CC(=O)N2N=C(c3cc(C)ccc3C)CC2c2ccc(OC)cc2)c1C(=O)OCC (stereo not given)	KCNQ2 block -5.8
CN(C)c1ccc2c3c(ccc(N(C)C)c13)C(=O)OC2	none
CCC(=O)N1CCN(c2cc(N3CCN(C)CC3)c(F)cc2[N+](=O)[O-])CC1	none
CN(C)Cc1nnnn1-c1cccc(-n2nnnc2CN(C)C)c1	none
Cc1ccccc1OCC(=O)Nc1ccc(C)c(S(=O)(=O)N2CCCCCC2)c1	KCNQ2 block -6.07
COCCNC(=O)/C(C#N)=C/c1c(F)cccc1Cl	none (no result: KCNQ2 pot)
O=C(NCc1ccccc1)c1cccc(COc2ccc(Cl)cc2)c1	none (no result: KCNQ2 pot)
CC(=O)C(C(C)=O)c1c(Cl)c(O)c(O)c2c(C(=O)c3ccccc3)coc12	KCNQ2 block -7.3
Cc1ccc2nc(Cl)c(CN(Cc3cccs3)C(=O)C3CC3)cc2c1	none (no result: KCNQ2 pot)
CCOC(=O)c1ccc(S(=O)(=O)N2CCN(CC(=O)NC(=O)NC3CCCCC3)CC2)cc1	KCNQ2 block -5.62
CC(=O)c1cccc(N(CC(=O)NC2CCCCC2)C(=O)Cn2nnc(-c3ccccc3)n2)c1	none (no result: KCNQ2 pot)
Cn1c(=O)c2c(nc(Br)n2Cc2ccccc2Cl)n(C)c1=O	none (no result: KCNQ2 pot)
O=C(Cc1ccc(NC2=NC3CS(=O)(=O)CC3S2)cc1)NCCc1ccccc1 (stereo not given)	none
O=C(COc1ccc(F)cc1)N1c2ccccc2CCc2ccccc21	none (no result: KCNQ2 pot)
Cc1ccc(C(=O)O)cc1NC(=O)CSc1ncnc2sc3c(c12)CCC3	none
COc1ccc(C(CNC(=O)c2oc3ccc(Br)cc3c2C)N2CCCCC2)cc1 (stereo not given)	KCNQ2 block -6.2
COC(C(=O)NNC(=O)CCc1ccccc1)c1ccccc1 (stereo not given)	none
Cc1nnc2c(N3CCN(CCO)CC3)nc3ccccc3n12	none (no result: KCNQ2 pot)
COc1ccc(Cl)cc1NC(=O)C/C(C)=N/NC(=O)c1ccc(O)cc1	none
CCOC(=O)c1ccccc1NC(=O)CSc1nnc(COc2ccccc2)n1CC	KCNQ2 block -6.4
CCOC(=O)C1=C(N)Oc2ccc3ccccc3c2C1c1ccc(O)cc1 (stereo not given)	KCNQ2 block -6.5
COC(=O)CSc1nnc(CSc2nc(C)cc(C)n2)n1Cc1ccco1	none (no result: KCNQ2 pot)
Cc1cc(C)c(-c2cc(NC(=O)COC(=O)c3ccc(CO)cc3)n(-c3ccccc3)n2)cc1C	none (no result: KCNQ2 pot)
Cc1cc(C)c(NC(=O)CN(c2ccccc2)S(=O)(=O)N(C)C)c(C)c1	KCNQ2 block -5.6
Cc1ccc2ncc(S(=O)(=O)c3ccccc3)c(N3CCCCC3C)c2c1 (stereo not given)	KCNQ2 block -6.1
c1ccc2sc(SCc3ccc(-c4nnco4)cc3)nc2c1	KCNQ2 block -7.1
CC1CC(=O)NN1C(=O)c1ccccc1 (stereo not given)	none
FC(F)(F)c1ccc(-n2cnc3ccccc32)nc1	none
CCC1=Nc2cc(C(=O)N3CCCCC3)ccc2Sc2ccc(C)cc21	KCNQ2 block -5.9
COc1ccc(NC(=O)CN(C)C(=O)CN2C(=O)NC3(CCCC3)C2=O)cc1	none
O=C(Nc1ccc(C(O)(C(F)(F)F)C(F)(F)F)cc1)c1ccc(Cl)c([N+](=O)[O-])c1	KCNQ2 block -7
O=C(CSCc1ccccc1)NCCc1ccc(F)cc1	none
COc1ccc(CCNC(=O)Cc2ccc(OCc3ccccc3)c(OC)c2[N+](=O)[O-])cc1OCc1ccccc1	KCNQ2 block -7.7
COc1ccc(C(=O)c2no[n+]([O-])c2C(=O)c2ccc(OC)cc2)cc1	none (no result: KCNQ2 pot)
C/C(=C\C(=O)c1ccccc1)NNc1nc2ccccc2s1	KCNQ2 block -5.71
O=C(NC(=O)C(F)(F)F)Nc1ccc(S(=O)(=O)Nc2nccs2)cc1	none
COc1ccc(-n2cccc2C=O)cc1	none
Cc1ccc(N2CC(C)Cn3c2nc2c3c(=O)[nH]c(=O)n2C)cc1C (stereo not given)	none
COc1ccc(OC)c(C2CC(c3c(-c4ccccc4)c4cc(Cl)ccc4[nH]c3=O)=NN2S(C)(=O)=O)c1 (stereo not given)	KCNQ2 block -7
Cc1sc2ncnc(N3CCC(C(=O)N(CC(C)C)c4nc5ccccc5s4)CC3)c2c1C	KCNQ2 block -6.2
CCC1(c2ccc(Cl)cc2)NC(=S)N(c2ccc(C)cc2)N1 (stereo not given)	KCNQ2 pot 17.2
CC(=O)SC(C[N+](=O)[O-])c1cn(C(C)=O)c2ccccc12 (stereo not given)	KCNQ2 block -5.6
Cc1cccc(NCc2ccccc2OCc2ccccc2F)c1	KCNQ2 block -5.5
COc1ccc(-c2[nH]ncc2CNC(C)CCn2cccn2)cc1F (stereo not given)	none
O=S(=O)(NCCC1=CCCCC1)c1c(Cl)cccc1Cl	none (no result: KCNQ2 pot)
Cc1cc(C(=O)c2ccccc2)c(NC(=O)CCl)s1	none (no result: KCNQ2 pot)
Cc1cc(N2CCCCC2)nc(SCC(=O)c2ccccc2)n1	none (no result: KCNQ2 pot)
COCc1ccc(CN2CCCC(CO)(Cc3ccccc3)C2)o1 (stereo not given)	none
CCOC(=O)c1nnc(-c2ccc(C)cc2)nc1Oc1ccc(Cl)cc1Cl	KCNQ2 block -6
CC(C)=N/N=C1/NC(=O)C(CC(=O)Nc2cc(Cl)ccc2C)S1 (stereo not given)	KCNQ2 pot 5.8
O=C(CCOc1ccccc1)Nc1ccnn1C1CCN(Cc2ccc(F)cc2)CC1	none (no result: KCNQ2 pot)
COc1ccc(C(=O)Nn2c(SCc3ccc([N+](=O)[O-])cc3)nc3ccccc3c2=O)cc1	KCNQ2 block -6.2
Cc1cccc(C)c1NC(=O)CNC(=O)CCC(=O)N1CCOCC1	none (no result: KCNQ2 pot)
CC(=O)/C(CN1CCCCC1)=N\O	none (no result: KCNQ2 pot)
CCN(CC(=O)Nc1ccc([N+](=O)[O-])cc1OC)c1ccccc1	none (no result: KCNQ2 pot)
CCN(CC)S(=O)(=O)c1ccc(C(=O)NCCOC(=O)c2ccc(F)cc2F)cc1	none
NS(=O)(=O)c1ccc(CCNC(=O)CN2CCC(Cc3ccccc3)CC2)cc1	none
CC1=NNC(=O)C1CCC(=O)N/N=C/C=C/c1ccccc1 (stereo not given)	none
CCCCOc1ccc(C(=O)N/C(=C\c2cccc([N+](=O)[O-])c2)C(=O)OC(C)C)cc1	KCNQ2 block -6.05
COc1ccc(CN(C)C(=O)c2sccc2-c2ccccc2)c(OC)c1	none (no result: KCNQ2 pot)
Nc1nnnn1CC(=O)N/N=C/c1ccccn1	none (no result: KCNQ2 pot)
S=C(NCCCN1CCOCC1)N1CCN(c2nc(-c3ccc(Cl)cc3)cs2)CC1	none (no result: KCNQ2 pot)
Cc1ccc(-n2nc3c(=O)n(CC(=O)NC4CCCCC4)nc(C)c3c2C)cc1	none
COc1ccc(S(=O)(=O)N(C)c2ccc(C(=O)Nc3cccnc3)cc2)cc1OC	none
Cc1ccccc1OCC(=O)Nc1ccccc1N1CCC(C)CC1	KCNQ2 block -6.2
CCOc1cc(S(=O)(=O)n2cnc(C)c2)ccc1Cl	none
Cc1ccc(S(N)(=O)=O)cc1NC(=O)C1CC2CCC1C2 (stereo not given)	none (no result: KCNQ2 pot)
Cc1ccccc1C(=O)c1cccn1CC(=O)NCc1ccccc1	none (no result: KCNQ2 pot)
COC(=O)c1c(NC(=O)C2=COCCO2)sc(C)c1C	none
COC(=O)Cn1c(=O)c2c(nc(Br)n2Cc2ccccc2Cl)n(C)c1=O	KCNQ2 block -5.8
O=C(NCc1cccnc1)c1cc(S(=O)(=O)N2CCCC2)c(Cl)cc1Cl	none (no result: KCNQ2 pot)
COC(=O)C1=NNC(C(=O)c2ccco2)C1c1ccc(OC)cc1 (stereo not given)	none
O=C(CSc1nc2ccsc2c(=O)n1NC(=O)c1ccccc1)Nc1nccs1	none (no result: KCNQ2 pot)

Compound activity deposited in PubChem BioAssay by Johns Hopkins Ion Channel Center.
